Only some compounds are listed: those with a hit (about 10% of all), similar ones and a draw of the others.
Six1-Eya2 blk – Six1/Eya2 interaction inhibition. activity change, % (test concentration not listed). AID 651725. 360,000 compounds, 0.56% hits. Q15475+O00167. AlphaScreen GST-Six1/His-Eya2 binding, biochemical; active compounds read low; in the data active means activity change below about -65%; inconclusive means mostly about -30% to -63%; further: on the % scale 0 is the no-effect control and ±100 the full control effect
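GST-Six1 + His-Eya2 (5X stock: 250/500 nM); Tris pH 8.0, 300 mM NaCl, 0.05% BSA, 0.02% Tween 20; GSH donor/Ni acceptor beads; 1 h 37 °C dark; AlphaScreen readout.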
G9a inh – blocks human histone lysine methyltransferase G9a | Q96KQ7 | G9a H3K9 monomethylation, AlphaScreen, 2 h | Potency, µM (titrated, usually from 102 µM), without a hit: at the highest dose activity, negative = inhibition, most hits filed as inhibitors | 350,000 compounds, 8.8% hits; further: potency means the concentration at half of the fitted maximal effect; on the % scale 0 is the no-effect control and ±100 the full control effect; nearly all actives have a fitted effect of over 75% in size
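Signal arises when biotinylated H3K9 peptide, once monomethylated, bridges streptavidin donor and antibody-captured acceptor beads. Enzyme at 20 nM was preincubated 15 min with test compounds; peptide 500 nM and SAM 20 uM then reacted for 2 h.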
CtBP-E1A blk – inhibitors of CtBP/E1A interaction; AlphaScreen GST-E1A/His-CtBP binding, 1536-well; active compounds read low; AID 651724; 340,000 compounds, 0.49% hits; activity change, % (test concentration not listed); in the data active means activity change below about -65%; inconclusive means mostly about -30% to -63%; further: on the % scale 0 is the no-effect control and ±100 the full control effect
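Homogeneous bead-based format: GST-tagged E1A captured on glutathione donor beads, His-tagged CtBP on nickel acceptor beads; compounds precede bead addition by 2 h at 37 °C.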
JMJD2A Tudor inh – blocks the human JMJD2A Tudor domain. O75164. AlphaScreen JMJD2A-Tudor / H3K4me3 peptide binding. Potency, µM (series often up to 114 µM), without a hit: at the highest dose activity change, negative = inhibition, usual class: inhibitors. 390,000 compounds, 4.4% hits. AID 504339; further: potency means the concentration at half of the fitted maximal effect; on the % scale 0 is the no-effect control and ±100 the full control effect; nearly all actives have a fitted effect of over 50% in size
HP1b chromo inh – inhibitors of HP1-beta chromodomain binding to methylated histone tails; P83916; AlphaScreen HP1-beta / biotin-H3K9me3 peptide binding; Potency, µM (highest dose often 114 µM), for the others: at the highest dose activity change, negative = inhibition, actives largely listed as inhibitors; 390,000 compounds, 0.56% hits; AID 540317; further: potency means the concentration at half of the fitted maximal effect; nearly all actives have a fitted effect of over 70% in size
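Compound inhibition of the preformed complex between 50 nM HP1-beta and 50 nM biotinylated H3K9me3 peptide was read by AlphaScreen. Buffer was PBS pH 7.4 with 0.01% Tween-20. Incubations ran 30 min at room temperature, with 10 ug/mL donor/acceptor beads.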
BAZ2B block – BAZ2B (human) inhibition | Potency, µM (series often up to 114 µM), inactives show at the top dose activity change, negative = inhibition, most hits filed as inhibitors | 360,000 compounds, 4.4% hits | Q9UIF8 | AID 504333 | AlphaScreen BAZ2B-H3K14Ac peptide displacement; further: potency means the concentration at half of the fitted maximal effect; on the % scale 0 is the no-effect control and ±100 the full control effect; nearly all actives have a fitted effect of over 60% in size
Target sequence (Q9UIF8 whole entry, looked up): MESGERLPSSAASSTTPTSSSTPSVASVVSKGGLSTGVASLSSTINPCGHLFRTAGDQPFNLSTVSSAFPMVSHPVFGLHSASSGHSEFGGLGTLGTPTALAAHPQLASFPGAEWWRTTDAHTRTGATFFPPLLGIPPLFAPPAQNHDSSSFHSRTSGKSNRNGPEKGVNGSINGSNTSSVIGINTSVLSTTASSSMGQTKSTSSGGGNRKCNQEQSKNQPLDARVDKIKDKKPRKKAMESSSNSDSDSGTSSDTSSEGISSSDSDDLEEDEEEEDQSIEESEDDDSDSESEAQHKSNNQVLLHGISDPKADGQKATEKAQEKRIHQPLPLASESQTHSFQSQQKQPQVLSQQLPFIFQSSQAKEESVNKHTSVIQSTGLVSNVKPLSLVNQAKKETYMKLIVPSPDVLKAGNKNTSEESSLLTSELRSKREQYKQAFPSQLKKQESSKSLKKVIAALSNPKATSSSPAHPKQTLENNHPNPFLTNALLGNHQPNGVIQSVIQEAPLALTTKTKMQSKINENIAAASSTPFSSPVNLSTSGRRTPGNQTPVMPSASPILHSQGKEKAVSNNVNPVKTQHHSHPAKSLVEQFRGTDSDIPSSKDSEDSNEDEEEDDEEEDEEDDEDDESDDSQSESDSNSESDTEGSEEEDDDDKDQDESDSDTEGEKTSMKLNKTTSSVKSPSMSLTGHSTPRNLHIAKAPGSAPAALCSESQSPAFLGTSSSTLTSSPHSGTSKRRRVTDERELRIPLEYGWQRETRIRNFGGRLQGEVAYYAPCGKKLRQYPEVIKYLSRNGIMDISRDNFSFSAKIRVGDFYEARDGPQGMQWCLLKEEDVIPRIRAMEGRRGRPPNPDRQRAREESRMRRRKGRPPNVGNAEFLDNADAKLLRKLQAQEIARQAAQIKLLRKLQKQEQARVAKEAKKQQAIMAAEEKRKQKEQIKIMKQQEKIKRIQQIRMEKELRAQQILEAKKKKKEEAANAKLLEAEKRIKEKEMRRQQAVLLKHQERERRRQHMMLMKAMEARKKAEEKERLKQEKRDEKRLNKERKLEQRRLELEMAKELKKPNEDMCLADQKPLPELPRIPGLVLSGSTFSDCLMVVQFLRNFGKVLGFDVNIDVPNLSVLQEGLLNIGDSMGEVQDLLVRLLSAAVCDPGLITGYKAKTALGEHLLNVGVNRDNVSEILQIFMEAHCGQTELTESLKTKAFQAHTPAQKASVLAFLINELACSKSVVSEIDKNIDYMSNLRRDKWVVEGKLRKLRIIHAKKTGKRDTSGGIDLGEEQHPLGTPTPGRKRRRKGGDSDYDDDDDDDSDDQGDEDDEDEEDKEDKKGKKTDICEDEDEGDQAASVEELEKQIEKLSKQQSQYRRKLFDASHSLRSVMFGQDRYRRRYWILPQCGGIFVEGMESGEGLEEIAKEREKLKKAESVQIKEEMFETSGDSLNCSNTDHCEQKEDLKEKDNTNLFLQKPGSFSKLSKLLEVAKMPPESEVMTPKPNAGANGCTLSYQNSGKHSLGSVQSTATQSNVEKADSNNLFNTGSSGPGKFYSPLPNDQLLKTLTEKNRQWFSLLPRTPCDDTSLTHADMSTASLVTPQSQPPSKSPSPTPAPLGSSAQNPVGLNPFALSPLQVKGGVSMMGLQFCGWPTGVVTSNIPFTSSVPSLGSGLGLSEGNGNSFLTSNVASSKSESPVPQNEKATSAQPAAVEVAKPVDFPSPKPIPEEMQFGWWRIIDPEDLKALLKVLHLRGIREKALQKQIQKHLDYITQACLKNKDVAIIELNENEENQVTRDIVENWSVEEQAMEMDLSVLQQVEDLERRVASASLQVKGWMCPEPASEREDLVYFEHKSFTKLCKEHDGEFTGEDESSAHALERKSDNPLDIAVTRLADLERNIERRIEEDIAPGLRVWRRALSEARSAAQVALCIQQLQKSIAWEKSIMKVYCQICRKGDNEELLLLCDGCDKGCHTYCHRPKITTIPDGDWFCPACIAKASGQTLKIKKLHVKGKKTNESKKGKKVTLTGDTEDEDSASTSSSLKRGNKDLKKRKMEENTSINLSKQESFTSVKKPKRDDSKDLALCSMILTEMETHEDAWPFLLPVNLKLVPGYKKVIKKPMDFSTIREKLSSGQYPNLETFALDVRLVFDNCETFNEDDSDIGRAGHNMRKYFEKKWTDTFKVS
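In this displacement format the biotinylated H3(5-23) peptide acetylated at Lys14 serves as ligand at 50 nM, with BAZ2B at 50 nM in PBS pH 7.4 containing 0.01% Tween-20. Donor and acceptor beads are 10 ug/mL final.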
The depositor's hits bear a star; [ ] = remark or other dose. Unless noted, the call rests on the fitted dose curve; in most records, active means well fitted inhibition curve with a large enough effect; inconclusive means small, poorly fitted or top-dose-only effect; inactive means no such curve, though single readings can be large or run the other way.

Screening Cc1ccc2c(Cl)c(Cc3ccccc3)c(=S)[nH]c2n1 returned Six1-Eya2 blk -28, CtBP-E1A blk -28, JMJD2A Tudor inh 32µM* and HP1b chromo inh inconclusive.
COC(=O)c1scc(-c2ccc(C)cc2)c1S(=O)(=O)N1CCN(c2ccc(OC)cc2)CC1 was read as G9a inh 11µM*, JMJD2A Tudor inh inconclusive, HP1b chromo inh inconclusive and BAZ2B block inconclusive.
Oc1c(N=Nc2ccc(F)cc2)ccc2ccccc12 was read as Six1-Eya2 blk inconclusive, G9a inh 2.5µM*, CtBP-E1A blk -76*, JMJD2A Tudor inh 2.5µM*, HP1b chromo inh 3.2µM* and BAZ2B block 1.4µM*.
`COc1cc2c(cc1OC)n(CC(=O)c1ccc(C)cc1C)c(=O)n1nc(CCn3nc(C)cc3C)nc21` gave G9a inh 11%[59 µM], JMJD2A Tudor inh -28%, HP1b chromo inh -3% and BAZ2B block -1%.
`COC(=O)c1nc(N)sc1-c1ccc(Cl)cc1` gave Six1-Eya2 blk 15, G9a inh 45µM*, CtBP-E1A blk 0, JMJD2A Tudor inh -9%, HP1b chromo inh 23% and BAZ2B block -24%.
Screening COc1cccc(N2C(=O)CC(N3CCN(C(=O)c4ccco4)CC3)C2=O)c1 (stereo unspecified) returned Six1-Eya2 blk 3, G9a inh inconclusive, CtBP-E1A blk 4, JMJD2A Tudor inh -6%, HP1b chromo inh 55% and BAZ2B block 5%.
Screening CCC1(C)Cc2c(sc(NC(=S)NC(=O)c3ccccc3)c2C#N)CO1 (stereo unspecified) returned Six1-Eya2 blk 9, G9a inh 45µM*, CtBP-E1A blk -1, JMJD2A Tudor inh -27%, HP1b chromo inh -14% and BAZ2B block -31%.
Nc1nc(-c2ccc3ccccc3c2)cs1 was read as Six1-Eya2 blk -7, G9a inh 50µM*, CtBP-E1A blk -4, JMJD2A Tudor inh -36%, HP1b chromo inh -36% and BAZ2B block inconclusive.
For Cc1ccc(C)c(NC(=S)N(C)CCO)c1 the results were Six1-Eya2 blk -3, G9a inh 28%, CtBP-E1A blk 0, JMJD2A Tudor inh -3%[57.1 µM], HP1b chromo inh 34% and BAZ2B block -4%.
For CCn1cnc2cc(NC(=O)COc3ccc(C)cc3)ccc21 the results were Six1-Eya2 blk 15, CtBP-E1A blk -6, JMJD2A Tudor inh -19% and HP1b chromo inh 20%[57 µM].
Cc1ccc2c(c1)-c1c(ssc1=S)C(C)(C)N2C(=O)CSC1=NCCS1 was read as Six1-Eya2 blk -8, G9a inh inconclusive, CtBP-E1A blk -25, JMJD2A Tudor inh 5µM*, HP1b chromo inh inconclusive and BAZ2B block 8.9µM*.
For CCc1cc(CNC(=O)C2CCC(=O)N(CCc3cccc(F)c3)C2)on1 (stereo unspecified) the results were Six1-Eya2 blk 3, G9a inh -6%, CtBP-E1A blk -6, JMJD2A Tudor inh -22%, HP1b chromo inh 2% and BAZ2B block -7%.
For COc1ccc(C(=O)c2c(C)oc3ccc(O)c(CN4CCOCC4)c23)cc1 the results were Six1-Eya2 blk 0, G9a inh 45µM*, CtBP-E1A blk -9, JMJD2A Tudor inh -33%, HP1b chromo inh -2% and BAZ2B block -6%.
Screening O=C(NNS(=O)(=O)c1ccc(F)cc1)c1cccc(O)c1 returned Six1-Eya2 blk -5, CtBP-E1A blk -6, JMJD2A Tudor inh 25µM*, HP1b chromo inh 12% and BAZ2B block 8%.
Screening COc1ccc(Nc2c(-c3ccco3)nc3ccc(C)cn23)cc1 returned Six1-Eya2 blk -4, G9a inh -13%[59 µM], CtBP-E1A blk 3, JMJD2A Tudor inh 0%, HP1b chromo inh 28% and BAZ2B block -34%.
`CCC(=O)N(CC(=O)Nc1sc(C)c(C)c1C(N)=O)C1CCCC1` gave Six1-Eya2 blk 6, G9a inh -10%[59 µM], CtBP-E1A blk -8, JMJD2A Tudor inh -8%, HP1b chromo inh 26% and BAZ2B block -11%.

Screens (PubChem)
